Measured values published in PubChem BioAssay (EPA / NIEHS).
Activity calls are given as the source filed them. Rule for the calls: active = hit-call score of the fitted dose curve at least 0.9, where 1 is the maximum; inactive = score below 0.9.

Assays:
[1] = APR_HepG2_NuclearSize_72hr: Apredica 72-hour HepG2 Assay for Nuclear Size (AID 2282925); conditions: high-content imaging, actives raise or lower the signal
How it was run: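 HepG2 cells dosed 72 h at 0.39–200 uM (10 concentrations, duplicate) in 0.5% v/v DMSO final. Fixed, Hoechst 33342-stained nuclei imaged; nuclear diameter measured by automated image analysis. Bidirectional fit versus DMSO.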

[2] = ATG_CRE_CIS: Attagene CIS-FACTORIAL HepG2 Assay for human cAMP Responsive Element (CRE) binding protein 3 (AID 2282926); conditions: HepG2 CRE cis-reporter, Attagene multiplexed mRNA; actives raise or lower the signal
How it was run: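 Transfected HepG2 were treated for 24 hours, then RNA was extracted and reporter cDNA amplified with sequence-specific primers. Labelled fragments were separated by capillary electrophoresis, and the CRE signal was fitted bidirectionally with DMSO as baseline.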

[3] = molecular target: CCAAT/enhancer-binding protein beta (Homo sapiens) (UniProt P17676); assay: ATG_C_EBP_CIS: Attagene CIS-FACTORIAL HepG2 Assay for human CCAAT/Enhancer Binding Protein (C/EBP) beta (AID 2282927); conditions: HepG2 Attagene cis-factorial transcription factor reporter; actives raise or lower the signal
Sequence of CCAAT/enhancer-binding protein beta (Homo sapiens) (P17676 whole entry, looked up): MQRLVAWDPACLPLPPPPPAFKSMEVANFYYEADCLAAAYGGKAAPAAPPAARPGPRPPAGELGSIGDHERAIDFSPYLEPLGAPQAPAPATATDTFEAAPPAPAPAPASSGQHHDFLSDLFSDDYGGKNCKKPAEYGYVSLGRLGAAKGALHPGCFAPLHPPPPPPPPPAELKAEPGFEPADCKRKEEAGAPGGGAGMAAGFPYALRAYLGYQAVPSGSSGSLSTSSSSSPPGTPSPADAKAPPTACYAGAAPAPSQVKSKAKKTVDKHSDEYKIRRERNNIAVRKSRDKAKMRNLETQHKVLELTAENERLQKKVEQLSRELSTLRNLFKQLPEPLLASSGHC
How it was run: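 Transiently transfected HepG2 (MRTU library, endogenous TF-driven promoters); 24 h dosing; total RNA → oligo(dT) RT → PCR → 6-FAM primer extension → HpaI digest → CE; fit bidirectionally vs DMSO.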

[4] = ATG_DR4_LXR_CIS: Attagene CIS-FACTORIAL HepG2 Assay for human Liver X Receptor (LXR), DR4 submotif (AID 2282929); conditions: HepG2 Attagene DR4 cis-reporter, mRNA transcription; actives raise or lower the signal
How it was run: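 After transient transfection with multiplexed cis-promoter reporter units, HepG2 cells received test chemicals for 24 h. Reporter mRNA induction, detected by fluorescence after RT-PCR and capillary electrophoresis, was scored relative to DMSO.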

[5] = molecular target: Aryl hydrocarbon receptor (Homo sapiens) (UniProt P35869); assay: ATG_Ahr_CIS: Attagene CIS-FACTORIAL HepG2 Assay for human Aryl Hydrocarbon Receptor (Ahr) (AID 2282930); conditions: HepG2 AhR cis-factorial reporter transcription; actives raise or lower the signal
Sequence of Aryl hydrocarbon receptor (Homo sapiens) (P35869 whole entry, looked up): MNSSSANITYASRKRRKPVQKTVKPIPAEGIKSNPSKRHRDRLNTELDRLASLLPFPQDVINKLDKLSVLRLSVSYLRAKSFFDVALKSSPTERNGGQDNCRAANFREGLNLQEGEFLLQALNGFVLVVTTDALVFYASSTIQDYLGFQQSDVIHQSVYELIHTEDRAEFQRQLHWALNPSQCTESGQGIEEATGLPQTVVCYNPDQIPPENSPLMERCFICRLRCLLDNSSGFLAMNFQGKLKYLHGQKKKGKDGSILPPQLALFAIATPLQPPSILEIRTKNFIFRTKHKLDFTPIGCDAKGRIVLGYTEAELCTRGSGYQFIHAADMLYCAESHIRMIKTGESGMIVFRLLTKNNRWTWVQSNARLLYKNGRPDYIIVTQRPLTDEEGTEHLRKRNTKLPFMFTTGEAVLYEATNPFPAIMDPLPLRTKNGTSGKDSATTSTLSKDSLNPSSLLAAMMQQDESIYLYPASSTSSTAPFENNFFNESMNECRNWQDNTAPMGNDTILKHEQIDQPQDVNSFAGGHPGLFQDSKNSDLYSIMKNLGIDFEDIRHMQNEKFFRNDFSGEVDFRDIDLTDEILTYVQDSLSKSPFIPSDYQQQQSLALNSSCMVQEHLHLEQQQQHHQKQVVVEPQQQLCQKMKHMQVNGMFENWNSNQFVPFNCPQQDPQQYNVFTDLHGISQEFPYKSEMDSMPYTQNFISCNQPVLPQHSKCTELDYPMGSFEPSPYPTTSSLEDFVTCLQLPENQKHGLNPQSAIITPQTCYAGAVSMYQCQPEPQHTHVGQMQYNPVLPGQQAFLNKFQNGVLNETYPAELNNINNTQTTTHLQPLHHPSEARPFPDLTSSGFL
How it was run: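 Read-out: reporter mRNA quantified by RT-PCR with fluorescent primer extension and capillary electrophoresis. Human HepG2 liver cells carried transfected cis-promoter reporter units and were exposed to chemical for 24 h; gain or loss fitted relative to DMSO.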

[6] = ATG_AP_1_CIS: Attagene CIS-FACTORIAL HepG2 Assay for human Activator Protein 1 (AP-1) (AID 2282931); conditions: HepG2 Attagene cis-factorial AP-1 reporter mRNA; actives raise or lower the signal
How it was run: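 After 24 h incubation with test chemical, RNA from transfected HepG2 cells was reverse-transcribed, amplified, fluorescently labelled and digested before capillary electrophoresis. Reporters were driven by cis-regulatory promoters; activity fitted bidirectionally versus DMSO.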

[7] = ATG_AP_2_CIS: Attagene CIS-FACTORIAL HepG2 Assay for human Activator Protein 2 (AP-2) (AID 2282932); conditions: HepG2 AP-2 cis-reporter, Attagene transcription factor profiling; actives raise or lower the signal
How it was run: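 HepG2 cells transiently transfected with cis-element reporter units and exposed for 24 h. Reporter mRNA measured by RT-PCR, FAM labelling, HpaI digestion and capillary electrophoresis. Changes in either direction fitted relative to DMSO.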

[8] = ATG_BRE_CIS: Attagene CIS-FACTORIAL HepG2 Assay for human Bone Morphogenetic Protein (BMP) Response Element (BRE) (AID 2282933); conditions: HepG2 BMP response element reporter, Attagene transcription factor profiling; actives raise or lower the signal
How it was run: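 Endogenous transcription factor activity at a BMP response element was monitored in transfected HepG2 cells 24 h after dosing. Fluorescent RT-PCR products were resolved by capillary electrophoresis, and activity was fitted in both directions versus DMSO.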

[9] = molecular target: Transcription factor E2F1 (Homo sapiens) (UniProt Q01094); assay: ATG_E2F_CIS: Attagene CIS-FACTORIAL HepG2 Assay for human E2F Transcription Factor 1 (AID 2282935); conditions: HepG2 Attagene cis-reporter, E2F reporter RNA transcripts; actives raise or lower the signal
Sequence of Transcription factor E2F1 (Homo sapiens) (Q01094 whole entry, looked up): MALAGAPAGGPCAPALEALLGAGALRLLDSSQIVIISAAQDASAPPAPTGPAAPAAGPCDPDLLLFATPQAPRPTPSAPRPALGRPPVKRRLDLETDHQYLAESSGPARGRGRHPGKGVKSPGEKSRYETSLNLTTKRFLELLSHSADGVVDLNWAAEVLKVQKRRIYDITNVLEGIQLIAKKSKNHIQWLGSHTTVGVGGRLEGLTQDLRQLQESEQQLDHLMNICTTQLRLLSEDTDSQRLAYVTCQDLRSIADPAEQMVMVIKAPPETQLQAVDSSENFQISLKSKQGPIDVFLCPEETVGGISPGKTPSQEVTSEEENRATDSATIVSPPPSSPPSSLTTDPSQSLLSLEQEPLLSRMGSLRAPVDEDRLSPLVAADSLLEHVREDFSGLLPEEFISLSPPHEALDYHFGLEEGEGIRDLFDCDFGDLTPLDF
How it was run: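 Endogenous E2F1 activity read through cis-promoter reporter units transfected into HepG2. After 24 h compound treatment, reporter mRNA measured by RT-PCR, HpaI digestion and capillary electrophoresis. Bidirectional fit versus DMSO.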

[10] = ATG_E_Box_CIS: Attagene CIS-FACTORIAL HepG2 Assay for human Enhancer Box (E-box) (AID 2282936); conditions: HepG2 E-box cis-reporter transcription, actives raise or lower the signal
How it was run: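 HepG2 cells transiently transfected with multiplexed cis-element reporter units, dosed 24 h; reporter mRNA quantified by RT-PCR, 6-FAM labelling, HpaI digestion and capillary electrophoresis. E-box (USF1) signal fitted bidirectionally vs DMSO.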

[11] = ATG_M_61_CIS: Attagene CIS-FACTORIAL HepG2 Assay for M61 Transcription Factor (Internal Marker) (AID 2282937); conditions: HepG2 Attagene CIS-FACTORIAL M61 internal marker reporter; actives raise or lower the signal
How it was run: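 Using transiently transfected HepG2 liver cells, reporter transcript levels were assessed 24 h post-dosing by RT-PCR and capillary electrophoresis. Changes in either direction were fitted relative to DMSO controls.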

[12] = ATG_EGR_CIS: Attagene CIS-FACTORIAL HepG2 Assay for human Early Growth Response 1 (EGR1) (AID 2282938); conditions: HepG2 Attagene CIS-FACTORIAL EGR reporter mRNA; actives raise or lower the signal
How it was run: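 Fluorescent capillary-electrophoresis signal of reporter cDNA fragments serves as read-out. HepG2 cells bear transiently transfected cis-promoter reporter units and are exposed 24 h; gain- or loss-of-signal is fitted against DMSO.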

[13] = ATG_M_19_CIS: Attagene CIS-FACTORIAL HepG2 Assay for M19 Transcription Factor (Internal Marker) (AID 2282939); conditions: HepG2 Attagene CIS-FACTORIAL M19 internal marker reporter; actives raise or lower the signal
How it was run: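 Background-control endpoint from a multiplexed HepG2 reporter panel. Cells carrying cis-regulated reporter constructs are treated 24 h, then reporter transcripts are amplified, fluorescently labelled and sized by capillary electrophoresis. DMSO defines baseline.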

[14] = ATG_ERE_CIS: Attagene CIS-FACTORIAL HepG2 Assay for Estrogen Response Element (ERE) (AID 2282940); conditions: HepG2 ERE cis-reporter, Attagene RNA transcript; actives raise or lower the signal
How it was run: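 Cells used were human hepatoma HepG2, transfected with multiple reporter transcription units under cis-regulatory promoters. Reporter mRNA, read 24 h post-dosing via fluorescent RT-PCR products on capillary electrophoresis, was fitted bidirectionally relative to DMSO.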

[15] = ATG_Ets_CIS: Attagene CIS-FACTORIAL HepG2 Assay for human Erythroblast Transformation Specific (ETS) (AID 2282941); conditions: HepG2 ETS cis-reporter transcription, actives raise or lower the signal
How it was run: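 HepG2 cells transfected with multiple cis-regulated reporter units measuring endogenous ETS-driven transcription, 24 h after dosing. Reporter mRNA quantified by RT-PCR with capillary electrophoresis; bidirectional fit relative to DMSO.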

[16] = molecular target: Hepatocyte nuclear factor 3-beta (Homo sapiens) (UniProt Q9Y261); assay: ATG_FoxA2_CIS: Attagene CIS-FACTORIAL HepG2 Assay for human Forkhead box A2 (FOXA2) (AID 2282942); conditions: HepG2 cis-reporter transcription factor activity, 24 h; actives raise or lower the signal
Sequence of Hepatocyte nuclear factor 3-beta (Homo sapiens) (Q9Y261 whole entry, looked up, the tested form may be a part): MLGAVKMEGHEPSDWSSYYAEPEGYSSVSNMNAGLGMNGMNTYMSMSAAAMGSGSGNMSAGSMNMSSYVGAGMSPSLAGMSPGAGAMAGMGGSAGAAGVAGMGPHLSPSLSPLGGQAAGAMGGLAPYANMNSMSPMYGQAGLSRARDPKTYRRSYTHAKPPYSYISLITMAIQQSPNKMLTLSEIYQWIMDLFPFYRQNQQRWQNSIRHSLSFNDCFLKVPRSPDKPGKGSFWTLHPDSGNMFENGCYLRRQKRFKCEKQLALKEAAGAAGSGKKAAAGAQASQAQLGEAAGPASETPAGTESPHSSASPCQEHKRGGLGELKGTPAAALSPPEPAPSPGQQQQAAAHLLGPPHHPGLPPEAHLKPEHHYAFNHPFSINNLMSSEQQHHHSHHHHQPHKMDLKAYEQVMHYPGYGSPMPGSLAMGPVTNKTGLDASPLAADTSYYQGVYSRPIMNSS
How it was run: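 Fluorescence signal of reporter cDNA fragments, separated by capillary electrophoresis, reflects endogenous transcription factor activity in transfected HepG2 after 24 h. Both increases and decreases fitted against DMSO.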

[17] = ATG_FoxO_CIS: Attagene CIS-FACTORIAL HepG2 Assay for human Forkhead box O (FoxO) (AID 2282943); conditions: HepG2 Attagene cis-reporter, FoxO element, mRNA; actives raise or lower the signal
How it was run: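 Read-out: fluorescence of 6-FAM-labelled reporter cDNA fragments resolved by capillary electrophoresis. Transiently transfected HepG2 cells were dosed for 24 h; activity fitted in both directions relative to DMSO controls.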

[18] = ATG_GATA_CIS: Attagene CIS-FACTORIAL HepG2 Assay for human GATA Binding Protein (AID 2282944); conditions: HepG2 GATA cis-element reporter, Attagene multiplex mRNA; actives raise or lower the signal
How it was run: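 Endogenous transcription factor activity was captured through cis-promoter-driven reporters in transfected HepG2 cells. After 24 h exposure, reporter transcripts were quantified by RT-PCR with fluorescent capillary electrophoresis, and responses fitted both directions against DMSO.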

[19] = molecular target: Retinoic acid receptor alpha (Homo sapiens) (UniProt P10276); assay: ATG_DR5_RAR_CIS: Attagene CIS-FACTORIAL HepG2 Assay for human Retinoic Acid Receptor Alpha (RARE), DR5 submotif (AID 2282934); conditions: HepG2 Attagene cis-factorial RARE DR5 reporter, mRNA; actives raise or lower the signal;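 for AC50: reporter responds to endogenous RAR alpha beta and gamma in HepG2 not RARA alone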
Sequence of Retinoic acid receptor alpha (Homo sapiens) (P10276 whole entry, looked up): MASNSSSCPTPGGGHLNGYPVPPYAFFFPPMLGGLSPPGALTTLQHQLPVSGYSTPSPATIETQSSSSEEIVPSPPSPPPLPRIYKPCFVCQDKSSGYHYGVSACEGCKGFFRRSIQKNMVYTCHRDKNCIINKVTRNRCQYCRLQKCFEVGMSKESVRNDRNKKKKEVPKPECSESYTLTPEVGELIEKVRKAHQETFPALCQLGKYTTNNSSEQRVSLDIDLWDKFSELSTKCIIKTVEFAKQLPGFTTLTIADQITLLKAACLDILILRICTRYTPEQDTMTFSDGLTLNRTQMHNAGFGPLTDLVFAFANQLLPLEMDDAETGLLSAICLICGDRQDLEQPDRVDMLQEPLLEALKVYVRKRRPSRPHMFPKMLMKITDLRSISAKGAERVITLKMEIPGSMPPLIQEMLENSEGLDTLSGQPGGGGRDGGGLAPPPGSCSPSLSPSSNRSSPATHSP
How it was run: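 Read-out: DR5-driven reporter transcript measured by RT-PCR, 6-FAM primer extension, HpaI digest and capillary electrophoresis. Human HepG2 liver cells carry transiently transfected cis-element reporter constructs; dosing lasts 24 h. Gain or loss of signal fitted against DMSO baseline.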

Measured: AC50

O=c1[nH]cc(F)c(=O)[nH]1
active: [6] 12.9 µM
not listed: [19]
inactive: all other assays above

CC1=C(/C=C/C(C)=C/C=C/C(C)=C/CO)C(C)(C)CCC1
inactive: [1] | [2] | [3] | [8] | [9] | [10] | [11] | [15] | [16]
active: [4] 65.6 µM | [5] 104 µM | [6] 168 µM | [7] 164 µM | [19] 0.104 µM | [12] 80.7 µM | [13] 172 µM | [14] 4.13 µM | [17] 167 µM | [18] 166 µM

Oc1ccc2ccccc2c1N=Nc1ccccc1
active: [5] 0.0105 µM | [14] 4.52 µM | [16] 0.14 µM
inactive: all other assays above

Cc1ccc(C)c(O)c1C
inactive: all assays above

CCCc1cc(=O)[nH]c(=S)[nH]1
active: [5] 63.9 µM | [14] 4.56 µM
inactive: all other assays above

CCCCN(CCCC)CCCC
not listed: [19]
inactive: all other assays above

O=C(N[C@@H](Cc1ccccc1)[C@@H](O)C(=O)N1C[C@@H](O)[C@@H](O)C1)c1cc2cc(Cl)ccc2[nH]1
active: [4] 60.5 µM | [6] 159 µM | [7] 155 µM | [10] 165 µM
inactive: all other assays above

O=C(OCCCCCOC(=O)c1ccccc1)c1ccccc1
inactive: all assays above
